Results taken from PubChem BioAssay (EPA / NIEHS).
Active and inactive are the calls of the source. The calls were made as follows: active = hit-call score of the fitted dose curve at least 0.9, where 1 is the maximum; inactive = score below 0.9.

Assays:
[1] = ATG_CRE_CIS: Attagene CIS-FACTORIAL HepG2 Assay for human cAMP Responsive Element (CRE) binding protein 3 (AID 2282926); details: HepG2 CRE cis-reporter, Attagene multiplexed mRNA; actives raise or lower the signal
Method in brief: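 Multiplexed transcription-unit reporters transfected into HepG2; 24 h dosing; RT-PCR/capillary electrophoresis fluorescence read-out; bidirectional fit vs DMSO.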

[2] = molecular target: CCAAT/enhancer-binding protein beta (Homo sapiens) (UniProt P17676); test: ATG_C_EBP_CIS: Attagene CIS-FACTORIAL HepG2 Assay for human CCAAT/Enhancer Binding Protein (C/EBP) beta (AID 2282927); details: HepG2 Attagene cis-factorial transcription factor reporter; actives raise or lower the signal
Method in brief: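 Transiently transfected HepG2 (MRTU library, endogenous TF-driven promoters); 24 h dosing; total RNA → oligo(dT) RT → PCR → 6-FAM primer extension → HpaI digest → CE; fit bidirectionally vs DMSO.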

[3] = ATG_CMV_CIS: Attagene CIS-FACTORIAL HepG2 Assay for human CMV (Internal Marker) (AID 2282928); details: HepG2 CMV promoter reporter, transcription factor profiling; actives raise or lower the signal;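 also: endpoint acts as a background internal control marker rather than a target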
Method in brief: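 Cell system: HepG2, transiently transfected multiple reporter units under cis promoters. Exposure: 24 h. Detection: RT-PCR, FAM labeling, HpaI digestion, capillary electrophoresis. Analysis: bidirectional, DMSO baseline.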

[4] = ATG_DR4_LXR_CIS: Attagene CIS-FACTORIAL HepG2 Assay for human Liver X Receptor (LXR), DR4 submotif (AID 2282929); details: HepG2 Attagene DR4 cis-reporter, mRNA transcription; actives raise or lower the signal
Method in brief: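 Measures endogenous transcription factor activity via a DR4-driven reporter transcript in human HepG2 cells. Compounds incubated 24 h; mRNA quantified by RT-PCR and capillary electrophoresis, analysed as gain or loss of signal versus DMSO.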

[5] = molecular target: Aryl hydrocarbon receptor (Homo sapiens) (UniProt P35869); test: ATG_Ahr_CIS: Attagene CIS-FACTORIAL HepG2 Assay for human Aryl Hydrocarbon Receptor (Ahr) (AID 2282930); details: HepG2 AhR cis-factorial reporter transcription; actives raise or lower the signal
Method in brief: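 Read-out: reporter mRNA quantified by RT-PCR with fluorescent primer extension and capillary electrophoresis. Human HepG2 liver cells carried transfected cis-promoter reporter units and were exposed to chemical for 24 h; gain or loss fitted relative to DMSO.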

[6] = ATG_AP_1_CIS: Attagene CIS-FACTORIAL HepG2 Assay for human Activator Protein 1 (AP-1) (AID 2282931); details: HepG2 Attagene cis-factorial AP-1 reporter mRNA; actives raise or lower the signal
Method in brief: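 Bidirectional concentration-response fitting against DMSO controls. Underlying signal: reporter mRNA from cis-promoter constructs in transiently transfected HepG2, measured after 24 h by RT-PCR and capillary electrophoresis.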

[7] = ATG_AP_2_CIS: Attagene CIS-FACTORIAL HepG2 Assay for human Activator Protein 2 (AP-2) (AID 2282932); details: HepG2 AP-2 cis-reporter, Attagene transcription factor profiling; actives raise or lower the signal
Method in brief: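 Multiplexed mRNA reporter assay in HepG2: cis-regulated units report endogenous factor activity after 24 h treatment. Fluorescence from capillary electrophoresis of RT-PCR products gives the signal, with DMSO as baseline.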

[8] = ATG_BRE_CIS: Attagene CIS-FACTORIAL HepG2 Assay for human Bone Morphogenetic Protein (BMP) Response Element (BRE) (AID 2282933); details: HepG2 BMP response element reporter, Attagene transcription factor profiling; actives raise or lower the signal
Method in brief: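 Read-out: reporter mRNA induction quantified by RT-PCR and capillary electrophoresis after 24 h chemical exposure of transfected HepG2 cells. Endogenous factor activity on the BMP response element; gain or loss fitted against DMSO baseline.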

Sequence of CCAAT/enhancer-binding protein beta (Homo sapiens) (P17676 whole entry, looked up): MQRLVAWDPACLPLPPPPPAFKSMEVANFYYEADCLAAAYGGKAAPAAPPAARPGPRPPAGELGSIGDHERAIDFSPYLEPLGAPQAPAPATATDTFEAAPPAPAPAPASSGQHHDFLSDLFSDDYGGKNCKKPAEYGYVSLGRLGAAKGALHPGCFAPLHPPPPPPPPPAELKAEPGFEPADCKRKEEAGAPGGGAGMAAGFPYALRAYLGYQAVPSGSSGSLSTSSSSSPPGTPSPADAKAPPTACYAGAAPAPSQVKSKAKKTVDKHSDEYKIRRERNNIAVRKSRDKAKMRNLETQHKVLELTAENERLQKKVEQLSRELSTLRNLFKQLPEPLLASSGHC
Sequence of Aryl hydrocarbon receptor (Homo sapiens) (P35869 whole entry, looked up): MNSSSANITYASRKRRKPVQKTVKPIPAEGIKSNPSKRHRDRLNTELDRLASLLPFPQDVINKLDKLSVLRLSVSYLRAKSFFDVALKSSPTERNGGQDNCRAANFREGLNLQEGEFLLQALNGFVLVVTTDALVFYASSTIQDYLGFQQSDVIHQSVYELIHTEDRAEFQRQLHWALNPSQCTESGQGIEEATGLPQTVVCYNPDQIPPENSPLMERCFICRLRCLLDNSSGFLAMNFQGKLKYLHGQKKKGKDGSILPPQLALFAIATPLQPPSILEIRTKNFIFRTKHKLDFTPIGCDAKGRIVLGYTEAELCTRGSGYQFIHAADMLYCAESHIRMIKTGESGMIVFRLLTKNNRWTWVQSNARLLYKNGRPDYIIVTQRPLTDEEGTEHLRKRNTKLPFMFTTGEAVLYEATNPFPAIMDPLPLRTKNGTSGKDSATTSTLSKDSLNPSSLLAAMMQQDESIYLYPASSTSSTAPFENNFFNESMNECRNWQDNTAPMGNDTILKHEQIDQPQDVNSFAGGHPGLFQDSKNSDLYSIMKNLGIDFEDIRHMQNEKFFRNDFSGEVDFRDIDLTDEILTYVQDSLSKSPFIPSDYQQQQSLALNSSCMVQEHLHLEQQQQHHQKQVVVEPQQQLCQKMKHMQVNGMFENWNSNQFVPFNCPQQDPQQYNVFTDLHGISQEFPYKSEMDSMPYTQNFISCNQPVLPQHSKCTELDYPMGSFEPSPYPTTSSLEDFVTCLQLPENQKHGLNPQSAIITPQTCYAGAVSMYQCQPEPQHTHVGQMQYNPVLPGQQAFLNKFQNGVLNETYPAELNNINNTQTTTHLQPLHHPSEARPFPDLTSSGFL

## CCCC(O)C(CC)CO (stereo not drawn)
[1]
  outcome: inactive
[2]
  outcome: inactive
[3]
  outcome: inactive
[4]
  outcome: inactive
[5]
  outcome: inactive
[6]
  outcome: inactive
[7]
  outcome: inactive
[8]
  outcome: inactive

## CCCCN(CCO)CCO
[1]
  outcome: inactive
[2]
  outcome: inactive
[3]
  outcome: inactive
[4]
  outcome: inactive
[5]
  outcome: inactive
[6]
  outcome: inactive
[7]
  outcome: inactive

## CCC=C(C)C=O
[1]
  outcome: inactive
[2]
  outcome: inactive
[3]
  outcome: inactive
[4]
  outcome: inactive
[5]
  outcome: inactive
[6]
  outcome: inactive
[7]
  outcome: inactive
[8]
  outcome: inactive

## CC(=O)C1=C(C)[C@@H]2C[C@@]3(C1)[C@H](C)CC[C@H]3C2(C)C
[1]
  AC50: 76.3 µM (active)
[2]
  outcome: inactive
[3]
  AC50: 68.8 µM (active)
[4]
  AC50: 58.8 µM (active)
[5]
  AC50: 55.3 µM (active)
[6]
  AC50: 76.9 µM (active)
[7]
  outcome: inactive

## CCOC(=O)CC(C)C
[1]
  outcome: inactive
[2]
  outcome: inactive
[3]
  outcome: inactive
[4]
  outcome: inactive
[5]
  outcome: inactive
[6]
  outcome: inactive
[7]
  outcome: inactive
[8]
  outcome: inactive

## Cc1ccccc1S
[1]
  AC50: 72.3 µM (active)
[2]
  outcome: inactive
[3]
  outcome: inactive
[4]
  AC50: 75.5 µM (active)
[5]
  outcome: inactive
[6]
  AC50: 36.6 µM (active)
[7]
  outcome: inactive
[8]
  outcome: inactive

## CC(C)CCCC(C)(C)O
[1]
  outcome: inactive
[2]
  outcome: inactive
[3]
  outcome: inactive
[4]
  outcome: inactive
[5]
  outcome: inactive
[6]
  outcome: inactive
[7]
  outcome: inactive
[8]
  outcome: inactive

## CC1=CCC(C(C)(C)O)CC1 (stereo not drawn)
[1]
  outcome: inactive
[2]
  outcome: inactive
[3]
  outcome: inactive
[4]
  outcome: inactive
[5]
  outcome: inactive
[6]
  outcome: inactive
[7]
  outcome: inactive
[8]
  outcome: inactive

## CCCCCCCCOS(=O)(=O)O
[1]
  outcome: inactive
[2]
  outcome: inactive
[3]
  outcome: inactive
[4]
  outcome: inactive
[5]
  outcome: inactive
[6]
  outcome: inactive
[7]
  outcome: inactive
[8]
  outcome: inactive

## O=C1CCCCCCCCCCCC(=O)OCCO1
[1]
  outcome: inactive
[2]
  outcome: inactive
[3]
  outcome: inactive
[4]
  outcome: inactive
[5]
  outcome: inactive
[6]
  outcome: inactive
[7]
  outcome: inactive
[8]
  outcome: inactive

## CC(C)(C)c1ccc(S)cc1
[1]
  outcome: inactive
[2]
  outcome: inactive
[3]
  outcome: inactive
[4]
  outcome: inactive
[5]
  outcome: inactive
[6]
  outcome: inactive
[7]
  outcome: inactive
[8]
  outcome: inactive

## C[N+](C)(C)CCO
[1]
  outcome: inactive
[2]
  outcome: inactive
[3]
  outcome: inactive
[4]
  outcome: inactive
[5]
  outcome: inactive
[6]
  outcome: inactive
[7]
  outcome: inactive
[8]
  outcome: inactive

## N=C1N=C(N)c2ccccc21
[1]
  outcome: inactive
[2]
  outcome: inactive
[3]
  outcome: inactive
[4]
  AC50: 100 µM (active)
[5]
  outcome: inactive
[6]
  outcome: inactive
[7]
  outcome: inactive
[8]
  outcome: inactive

## O=C(O)c1ccco1
[1]
  outcome: inactive
[2]
  outcome: inactive
[3]
  outcome: inactive
[4]
  outcome: inactive
[5]
  outcome: inactive
[6]
  outcome: inactive
[7]
  outcome: inactive
[8]
  outcome: inactive

## C[C@H](CCC(=O)O)[C@H]1CC[C@H]2[C@@H]3CC[C@@H]4C[C@H](O)CC[C@]4(C)[C@H]3CC[C@]12C
[1]
  outcome: inactive
[2]
  AC50: 62.7 µM (active)
[3]
  outcome: inactive
[4]
  AC50: 29.4 µM (active)
[5]
  AC50: 62.7 µM (active)
[6]
  outcome: inactive
[7]
  AC50: 168 µM (active)
[8]
  AC50: 165 µM (active)

## CC(C)(CO)CO
[1]
  outcome: inactive
[2]
  outcome: inactive
[3]
  outcome: inactive
[4]
  outcome: inactive
[5]
  outcome: inactive
[6]
  outcome: inactive
[7]
  outcome: inactive
[8]
  outcome: inactive

## CCC(=O)OC/C=C(\C)CCC=C(C)C
[1]
  outcome: inactive
[2]
  outcome: inactive
[3]
  outcome: inactive
[4]
  outcome: inactive
[5]
  outcome: inactive
[6]
  outcome: inactive
[7]
  outcome: inactive
[8]
  outcome: inactive

## CN(C)c1ccc(C=O)cc1
[1]
  outcome: inactive
[2]
  outcome: inactive
[3]
  outcome: inactive
[4]
  outcome: inactive
[5]
  outcome: inactive
[6]
  outcome: inactive
[7]
  outcome: inactive
[8]
  outcome: inactive

## c1coc(CNc2ncnc3nc[nH]c23)c1
[1]
  outcome: inactive
[2]
  outcome: inactive
[3]
  outcome: inactive
[4]
  outcome: inactive
[5]
  outcome: inactive
[6]
  outcome: inactive
[7]
  outcome: inactive
[8]
  outcome: inactive

## CC1=CC(C)C(C=O)C(C)C1 (stereo not drawn) (tested in a mixture with another compound)
[1]
  outcome: inactive
[2]
  outcome: inactive
[3]
  outcome: inactive
[4]
  outcome: inactive
[5]
  outcome: inactive
[6]
  outcome: inactive
[7]
  outcome: inactive
[8]
  outcome: inactive

## O=S(=O)(O)c1cc(S(=O)(=O)O)c2c(N=Nc3ccccc3)c(O)ccc2c1
[1]
  outcome: inactive
[2]
  outcome: inactive
[3]
  outcome: inactive
[4]
  outcome: inactive
[5]
  outcome: inactive
[6]
  outcome: inactive
[7]
  outcome: inactive
[8]
  outcome: inactive

## CC(C)N(c1ccccc1)C(C)C
[1]
  outcome: inactive
[2]
  outcome: inactive
[3]
  outcome: inactive
[4]
  outcome: inactive
[5]
  outcome: inactive
[6]
  outcome: inactive
[7]
  outcome: inactive
[8]
  outcome: inactive

## CC(C)OB(OC(C)C)OC(C)C
[1]
  outcome: inactive
[2]
  outcome: inactive
[3]
  outcome: inactive
[4]
  outcome: inactive
[5]
  outcome: inactive
[6]
  outcome: inactive
[7]
  outcome: inactive
[8]
  outcome: inactive

## C1CCCNCC1
[1]
  outcome: inactive
[2]
  outcome: inactive
[3]
  outcome: inactive
[4]
  outcome: inactive
[5]
  AC50: 62.5 µM (active)
[6]
  outcome: inactive
[7]
  outcome: inactive
[8]
  outcome: inactive

## NC(=O)c1cccnc1
[1]
  outcome: inactive
[2]
  outcome: inactive
[3]
  outcome: inactive
[4]
  outcome: inactive
[5]
  AC50: 29 µM (active)
[6]
  outcome: inactive
[7]
  outcome: inactive
[8]
  outcome: inactive

## CC1=C(C=O)C(C)(C)CCC1
[1]
  outcome: inactive
[2]
  outcome: inactive
[3]
  outcome: inactive
[4]
  outcome: inactive
[5]
  outcome: inactive
[6]
  outcome: inactive
[7]
  outcome: inactive
[8]
  outcome: inactive

## CC/C=C\C#N
[1]
  outcome: inactive
[2]
  outcome: inactive
[3]
  outcome: inactive
[4]
  outcome: inactive
[5]
  outcome: inactive
[6]
  outcome: inactive
[7]
  outcome: inactive
[8]
  outcome: inactive

## CC(CO)(CO)[N+](=O)[O-]
[1]
  outcome: inactive
[2]
  outcome: inactive
[3]
  outcome: inactive
[4]
  outcome: inactive
[5]
  outcome: inactive
[6]
  outcome: inactive
[7]
  outcome: inactive
[8]
  outcome: inactive

## CCC(C)(C)C1CCC(OC)CC1 (stereo not drawn)
[1]
  outcome: inactive
[2]
  outcome: inactive
[3]
  outcome: inactive
[4]
  outcome: inactive
[5]
  outcome: inactive
[6]
  outcome: inactive
[7]
  outcome: inactive
[8]
  outcome: inactive

## CCCCCCOC(C)=O
[1]
  outcome: inactive
[2]
  outcome: inactive
[3]
  outcome: inactive
[4]
  outcome: inactive
[5]
  outcome: inactive
[6]
  outcome: inactive
[7]
  outcome: inactive
[8]
  outcome: inactive
